ATXN2 expr inh – reduces ATXN2 reporter expression in HEK-293 cells. HEK-293 ATXN2-luciferase reporter, luminescence, 24 h. Potency, µM (series often up to 57 µM), usual class: inhibitors. 0.72% of 360,000 active; further: nearly all actives have a fitted effect of over 55% in size
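ATXN2-luciferase reporter cells (luciferase flanked by upstream and downstream ATXN2 gene portions) were treated 24 h at 37 °C with compounds at up to 57 uM. SteadyGlo luminescence gave expression; GF-AFC fluorescence gave viability.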
IDH1 R132H inh – human IDH1 R132H inhibition; O75874; IDH1-R132H enzyme, NADPH consumption, diaphorase/resazurin fluorescence; Potency, µM (doses to about 76.6 µM), hits mostly inhibitors; 0.093% of 390,000 active; AID 602179; further: nearly all actives have a fitted effect of over 65% in size
Target sequence (O75874 whole entry R132H, stated change not applied): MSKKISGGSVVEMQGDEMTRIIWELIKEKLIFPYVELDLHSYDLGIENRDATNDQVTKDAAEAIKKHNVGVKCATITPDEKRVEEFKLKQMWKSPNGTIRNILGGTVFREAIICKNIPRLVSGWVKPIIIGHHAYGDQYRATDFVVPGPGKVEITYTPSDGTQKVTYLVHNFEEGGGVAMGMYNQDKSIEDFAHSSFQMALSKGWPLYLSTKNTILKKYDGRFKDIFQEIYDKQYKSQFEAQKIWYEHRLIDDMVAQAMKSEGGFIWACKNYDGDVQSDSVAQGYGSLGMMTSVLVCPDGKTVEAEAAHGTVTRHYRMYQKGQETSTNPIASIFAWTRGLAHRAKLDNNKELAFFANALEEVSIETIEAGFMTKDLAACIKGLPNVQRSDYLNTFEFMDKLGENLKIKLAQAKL
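IDH1-R132H (0.5 ug/mL dispensed) in pH 7.5 Tris buffer was preincubated 30 min with compound, then given a substrate mix of 0.016 mM NADPH and 2 mM alpha-KG for 80 min at room temperature; remaining NADPH was read by diaphorase/resazurin fluorescence.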
ATXN viability – cell viability loss in ATXN counter-screen. S2 cells (HEK-293 line with an ATXN2-luciferase reporter) viability, CellTiter-Fluor protease fluorescence, 24 h. Potency, µM (titrated, usually from 56.7 µM), most hits filed as cytotoxic. 0.49% of 400,000 active; further: nearly all actives have a fitted effect of over 40% in size
LDHA inh – blocks human lactate dehydrogenase A | P00338 | purified LDHA, NADH/diaphorase-resazurin fluorescence; hits give low values | activity change, % (values are at about 110 or 230 µM) | 0.15% of 480,000 active | AID 1347041; in the data active means activity change below about -30%; inconclusive means mostly about -25% to -30%
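Resorufin fluorescence (ex540/em590), read at 0 and 20 min after diaphorase/resazurin addition, reports the NADH left after a 5 min room-temperature reaction of 2 nM human LDH5 with 0.06 mM NADH and 0.2 mM pyruvate.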
HepG2 tox-1 – HepG2 cytotoxicity, counter-screen for TGF-b inhibitors | 0.76% of 410,000 active | HepG2 CAGA-GFP viability, ATP luminescence, 18 h | Potency, µM (top dose mostly 46.1 µM), most hits filed as cytotoxic
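CellTiter-Glo luminescence gave cytotoxicity after 18 hours at 37 degrees C. The cells were HepG2 CAGA-GFP in 1% FBS DMEM, stimulated with 500 pg/mL TGF-beta after compound addition. %Activity was normalised to no-cell wells (complete cell-killing) and DMSO (no toxicity), and curves were fitted and classified.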
TGFb inhibitor – TGF-b pathway inhibition. Potency, µM (titrated, usually from 46.1 µM), actives largely listed as inhibitors. HepG2 CAGA-GFP TGF-b/SMAD3 reporter, GFP fluorescence, 18 h; TGF-beta stimulated, 500 pg/mL final. 1.2% of 410,000 active. AID 588855; further: nearly all actives have a fitted effect of over 65% in size
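TGF-beta reporter screen: HEPG2 CAGA-GFP, 1% FBS, 500 pg/mL TGF-beta final, 18 h; per-cell GFP summed per well; curves fitted and categorized by class.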
TGFb CAGA inh – TGF-b pathway inhibition, cherry-pick retest. shares compounds with TGFb inhibitor. HepG2 CAGA-GFP TGF-b reporter, GFP fluorescence, 18 h; cells stimulated with TGF-beta, 500 pg/mL. Potency, µM (highest dose often 46.1 µM), hits mostly inhibitors. 63% of 1,600 active. AID 720534; further: nearly all actives have a fitted effect of over 65% in size
HepG2 tox-2 – counter-screen for TGF-b inhibitors: cytotoxicity in HepG2 cells; shares compounds with TGFb inhibitor; HepG2 CAGA-GFP viability, ATP luminescence, 18 h; cells stimulated with TGF-beta, 500 pg/mL; Potency, µM (titrated, usually from 46.1 µM), actives largely listed as inhibitors; 27% of 1,600 active; further: nearly all actives have a fitted effect of over 70% in size
CCL64 TGFb inh – orthogonal confirmation of TGF-b inhibitors in CCL64 cells; shares compounds with TGFb inhibitor; CCL64 CAGA-GFP reporter, TGF-b stimulated, GFP fluorescence, 18 h; Potency, µM (doses to about 46.1 µM), most hits filed as inhibitors; 41% of 1,600 active; AID 720536; further: nearly all actives have a fitted effect of over 65% in size
TGFb COP inh – TGF-b inhibition validated with COP promoter | Potency, µM (titrated, usually from 46.1 µM), usual class: inhibitors | AID 720537 | HepG2 COP-GFP TGF-b reporter, GFP fluorescence, 18 h; cells stimulated by added recombinant TGF-beta | 3% of 1,600 active | shares compounds with TGFb inhibitor; further: nearly all actives have a fitted effect of over 70% in size
Of the large screens only hits and unclear results are named; the others gave an inactive call (follow-up assays come after a bar, where shown). Shown are actives, neighbours in structure and some others; about 2.2% of the full set was active somewhere. Unless noted, the call rests on the fitted dose curve; in most records, active means well fitted curve in the direction sought with a large enough effect; inconclusive means small, poorly fitted or top-dose-only effect, or another doubt; inactive means no such curve, though single readings can be large; an effect the other way counts as inactive or inconclusive.

Cc1ccc(OCCCN2C(=O)C(=O)c3cccc(C)c32)cc1	TGFb inhibitor inconclusive
COc1nc(Nc2nc3ccccc3c(=O)[nH]2)nc2ccc(C)cc12	ATXN viability inconclusive, TGFb inhibitor 5.6µM | TGFb CAGA inh 4.1µM | HepG2 tox-2 4.1µM | CCL64 TGFb inh 1.5µM | TGFb COP inh inactive
Cc1ccc(S(=O)(=O)N(C)C)cc1NC(=O)C(C)OC(=O)CC1CC2CCC1C2 (configuration not stated)	TGFb inhibitor inconclusive (no result: ATXN2 expr inh)
COc1ccc(C(=O)NC(=S)N2CCN(c3ccccc3OC)CC2)cc1OC	none
COc1ccc(S(=O)(=O)N2C3CCC2CC(NC(=O)NC2CCCCC2)C3)cc1 (configuration not stated)	none
CCCc1oc2ccc(NS(=O)(=O)c3ccc(OC)cc3)cc2c1C(=O)OCC	TGFb inhibitor 10µM (no result: ATXN2 expr inh, ATXN viability)
OC(CN1CCN(c2cccc(Cl)c2)CC1)c1ccccc1 (configuration not stated)	none
Cc1cccc(NC(=O)CSc2n[nH]c(-c3ccncc3)n2)c1	TGFb inhibitor 3.55µM | TGFb CAGA inh 5.17µM | HepG2 tox-2 inactive | CCL64 TGFb inh 10.3µM | TGFb COP inh inactive
CCOc1ccc(NC(=O)c2cnccn2)cc1	ATXN2 expr inh inconclusive
O=C(CSc1nnc(CCc2ccccc2)n1-c1ccc(Cl)cc1)NCc1ccccc1	TGFb inhibitor 11.2µM | TGFb CAGA inh inconclusive | HepG2 tox-2 inactive | CCL64 TGFb inh inconclusive | TGFb COP inh inactive
Cc1ccc(S(=O)(=O)N2CCN(CC(O)CN3CCOCC3)CC2)cc1 (configuration not stated)	none
CC(C)n1ncc2c(C(=O)N3CCN(Cc4ccc(Cl)s4)CC3)cc(C3CC3)nc21	ATXN viability inconclusive, TGFb inhibitor 10µM | TGFb CAGA inh inconclusive | HepG2 tox-2 inactive | CCL64 TGFb inh inconclusive | TGFb COP inh inactive
CCCNC(=O)c1ccc2c(c1)N=C(C)c1c(C)ccc(C)c1S2	ATXN viability inconclusive, TGFb inhibitor inconclusive
c1ccc(-c2nnc(NC3=NCCC3)o2)cc1	ATXN2 expr inh inconclusive
COC(=O)c1c(NC(NC(=O)C(C)(C)C)C(Cl)(Cl)Cl)sc2c1CCC2 (configuration not stated)	TGFb inhibitor 12.6µM | TGFb CAGA inh 9.2µM | HepG2 tox-2 inconclusive | CCL64 TGFb inh inconclusive | TGFb COP inh inactive
C[C@@H](C(=O)NCCc1ccccc1)N1C(=O)N2CCc3c([nH]c4ccccc34)[C@@]2(C)C1=O	ATXN viability inconclusive, TGFb inhibitor 10µM | TGFb CAGA inh 16µM | HepG2 tox-2 inconclusive | CCL64 TGFb inh inconclusive | TGFb COP inh inactive
Cc1cc(C)c(C#N)c(SCC(=O)c2cccs2)n1	none
Cc1ccccc1N1CC(=O)N(c2ccccc2C)CC1=O	none
COc1ccc2nc(NC(=O)c3ccc([N+](=O)[O-])o3)sc2c1	ATXN viability inconclusive, TGFb inhibitor 8.9µM | TGFb CAGA inh 2.3µM | HepG2 tox-2 21µM | CCL64 TGFb inh 12µM | TGFb COP inh inactive
COc1cccc(CNC(=O)CN2C(=O)CCCc3ccccc32)c1OC	none
CCc1ccccc1N1CCN(S(=O)(=O)c2cc(OC)ccc2OC)CC1	TGFb inhibitor inconclusive | TGFb CAGA inh 25.9µM | HepG2 tox-2 inconclusive | CCL64 TGFb inh inconclusive | TGFb COP inh inactive
CCCn1nc2cc(C(=O)NCCc3cccs3)ccc2c1OCC	TGFb inhibitor inconclusive | TGFb CAGA inh inactive | HepG2 tox-2 inactive | CCL64 TGFb inh inactive | TGFb COP inh inactive
O=C(O)c1ccc(NC2=C/C(=N/S(=O)(=O)c3ccccc3)c3ccccc3C2=O)cc1	ATXN2 expr inh 35µM, HepG2 tox-1 4µM, TGFb inhibitor 5.6µM (no result: ATXN viability) | TGFb CAGA inh 6.5µM | HepG2 tox-2 18µM | CCL64 TGFb inh 12µM | TGFb COP inh inconclusive
OC(COC(c1ccccc1)c1ccccc1)CN1CCN(c2cccc(Cl)c2)CC1 (configuration not stated)	ATXN viability inconclusive, TGFb inhibitor 16µM | TGFb CAGA inh 18µM | HepG2 tox-2 inconclusive | CCL64 TGFb inh inconclusive | TGFb COP inh inactive
O=C(CCS(=O)(=O)c1nc(-c2cccs2)cc(C(F)(F)F)n1)Nc1cccc(O)c1	TGFb inhibitor inconclusive (no result: ATXN2 expr inh, ATXN viability)
CC(C)(C)c1nc2cc(NC3CCCCNC3=O)ccc2o1 (configuration not stated)	none (no result: ATXN2 expr inh, IDH1 R132H inh, ATXN viability, HepG2 tox-1, TGFb inhibitor)
CC(C)C[C@H]1CNC(=S)N1CC1CCCN1C[C@H](Cc1ccccc1)N1C[C@H](Cc2ccc(O)cc2)N(CC2CCCCCC2)C1=S (some centres not stated)	TGFb inhibitor 6.31µM | TGFb CAGA inh 14.6µM | HepG2 tox-2 inconclusive | CCL64 TGFb inh 5.8µM | TGFb COP inh inactive
COc1ccc(NC(=O)CCS(=O)(=O)c2nc(-c3ccc4c(c3)OCO4)cc(C(F)(F)F)n2)cc1OC	ATXN2 expr inh inconclusive, ATXN viability inconclusive
C=CCn1c(CSCc2ccc(Cl)cc2)nnc1SCC(=O)NCc1ccccc1	ATXN viability inconclusive, TGFb inhibitor 8.91µM | TGFb CAGA inh inconclusive | HepG2 tox-2 inactive | CCL64 TGFb inh inactive | TGFb COP inh inactive
COc1cc2c(C(=O)N3CCN(C)CC3)c(C)n(-c3ccccc3)c2cc1Br	none (no result: ATXN2 expr inh, ATXN viability)
COc1ccc(NS(=O)(=O)c2cn(C)cn2)c(OC)c1	none

Compound activity (PubChem BioAssay)
